# Values joined by “and” are separate entries in the source; they are usually repeats but may differ in a detail not shown here. Equal values may be shown once. Where a name gives a salt, the structure may show the parent alone. About 620 (11%) of roughly 5,800 compounds showed activity. The sample holds actives, similar compounds and a random draw of the others, so the mix is not that of the screen. Values without a mark were called inactive.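 Rule for the calls: active = score above a cut-off or among the top three wells of a plate; in these data no inactive exceeds 0.85.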
# Test system: primary human hepatic stellate cells (donor 1)
# Experiment: scaled lipid accumulation score (0 = DMSO-like, 1 = nortriptyline-like); higher = stronger HSC inactivation (lipid re-accumulation), active = hit call of the paper
# Details: 48 h
# [1] = library stock concentration: 3.33 mM
# [2] = library stock concentration: 10 mM
# [3] = library stock concentration: 1 mM
# [4] = library stock concentration: 80 uM
# [5] = library stock concentration: 400 uM
# [6] = library stock concentration: 2 mM
compound,measurement,setting,value
O=C1NCCc2[nH]c(-c3ccnc(-c4cnc5ccccc5c4)c3)cc21 [MK-2 Inhibitor III],scaled lipid accumulation score,[1],≤ 0
C=C[C@H]1CN2CC[C@H]1C[C@H]2[C@H](O)c1ccnc2ccc(OC)cc12 [Quinine],scaled lipid accumulation score,library stock concentration: 6.2 mM,0.205
C=C[C@H]1CN2CC[C@H]1C[C@H]2[C@H](O)c1ccnc2ccc(OC)cc12 [Quinine sulfate],scaled lipid accumulation score,library stock concentration: 4.7 mM,0.308
same,scaled lipid accumulation score,[2],≤ 0 and 0.364
C=C[C@H]1CN2CC[C@H]1C[C@H]2[C@H](O)c1ccnc2ccc(OC)cc12 [Quinine HCl Dihydrate],scaled lipid accumulation score,[1],0.077
same,scaled lipid accumulation score,[2],0.31
CC(C)[C@H](N)C(=O)OCC(CO)OCn1cnc2c(=O)nc(N)[nH]c21 (some centres not stated),scaled lipid accumulation score,[2],0.228
CCCCCCC[C@H](O)/C=C/[C@H]1[C@H](O)CC(=O)[C@@H]1C/C=C\CCCC(=O)O [20-ethyl Prostaglandin E2],scaled lipid accumulation score,[3],≤ 0
CC(CCCO)C1CCC2C3C(O)CC4CC(=O)CCC4(C)C3CC(O)C12C (configuration not stated) [3-keto Petromyzonol],scaled lipid accumulation score,[3],≤ 0
CN(C)CCOC(=O)COc1ccc(Cl)cc1 [Centrophenoxine hydrochloride],scaled lipid accumulation score,[2],0.032
CN(C)CCOc1ccc(C(=C(CCCl)c2ccccc2)c2ccccc2)cc1.O=C(O)CC(O)(CC(=O)O)C(=O)O [Toremifene Citrate],scaled lipid accumulation score,[2],1.23 (active)
CN(C)CCOc1ccc(/C(=C(/CCCl)c2ccccc2)c2ccccc2)cc1,scaled lipid accumulation score,[2],≤ 0
OCCOc1ccc(/C(=C(/CCCl)c2ccccc2)c2ccccc2)cc1 [Ospemifene],scaled lipid accumulation score,[1],0.069
same,scaled lipid accumulation score,[2],0.171
CC/C(=C(\c1ccccc1)c1ccc(OCCN(C)C)cc1)c1ccccc1 [Tamoxifen citrate],scaled lipid accumulation score,,0.372
same,scaled lipid accumulation score,library stock concentration: 3.5 mM,0.611
same,scaled lipid accumulation score,library stock concentration: 5.4 mM,0.421
same,scaled lipid accumulation score,[2],0.253 and 0.681 and 0.432
CN(C)CCOC(=O)COc1ccc(Cl)cc1 [Meclofenoxate hydrochloride],scaled lipid accumulation score,,≤ 0
same,scaled lipid accumulation score,[2],≤ -0.027
CN(C)CCOc1ccc(/C(=C(/CCCl)c2ccccc2)c2ccccc2)cc1 [Toremifene],scaled lipid accumulation score,library stock concentration: 4.9 mM,0.264
CN(C)CCOC(=O)COc1ccc(Cl)cc1 [Meclofenoxate (Centrophenoxine) HCl],scaled lipid accumulation score,[1],≤ 0
same,scaled lipid accumulation score,[2],0.043
CC/C(=C(\c1ccccc1)c1ccc(OCCN(C)C)cc1)c1ccccc1 [Tamoxifen Citrate],scaled lipid accumulation score,[1],0.368
same,scaled lipid accumulation score,[2],0.579
CN(C)CCOc1ccc(/C(=C(/CCCl)c2ccccc2)c2ccccc2)cc1.O=C(O)CC(O)(CC(=O)O)C(=O)O,scaled lipid accumulation score,[2],0.946 (active)
CC/C(=C(\c1ccccc1)c1ccc(OCCN(C)C)cc1)c1ccccc1 [Tamoxifen],scaled lipid accumulation score,[2],0.674 and 0.394
same,scaled lipid accumulation score,library stock concentration: 13.5 mM,0.777
CN(C)CCOc1ccc(/C(=C(/CCCl)c2ccccc2)c2ccccc2)cc1 [Toremifene Citrate],scaled lipid accumulation score,[1],0.112
O=C(O)CSCC(=O)NC1CCSC1=O (configuration not stated) [Erdosteine],scaled lipid accumulation score,[1],≤ 0
same,scaled lipid accumulation score,[2],≤ 0
O=C(O)CSCC(=O)NC1CCSC1=O (configuration not stated),scaled lipid accumulation score,[2],≤ 0
CC(C)OC(=O)CCC/C=C/C[C@@H]1[C@@H](/C=C/[C@H](O)CCc2ccccc2)[C@H](O)C[C@@H]1O,scaled lipid accumulation score,[3],≤ 0
C1CNCCN1 [Piperazine],scaled lipid accumulation score,[2],≤ 0
same,scaled lipid accumulation score,library stock concentration: 23.2 mM,0.066
O=C(O)CCCCC(CCSCc1ccccc1)SCc1ccccc1 (configuration not stated),scaled lipid accumulation score,[1],≤ 0
same,scaled lipid accumulation score,[2],≤ 0
CCCC[C@@H](C=O)NC(=O)[C@H](CC(C)C)NC(=O)[C@H](CC(C)C)NC(C)=O,scaled lipid accumulation score,library stock concentration: 13 mM,0.811
CC(C)c1ccc(NC(=O)Cn2cnc3c2c(=O)n(C)c(=O)n3C)cc1,scaled lipid accumulation score,[1],≤ 0
same,scaled lipid accumulation score,[2],≤ 0
CCCCC/C=C\C/C=C\CCCCCCCC(=O)OCC [Linoleic Acid ethyl ester],scaled lipid accumulation score,[3],≤ 0
COc1ccc(Nc2nccc(NCCO)n2)cc1 [Cardiogenol C (hydrochloride)],scaled lipid accumulation score,[3],≤ 0
OCCCNc1cc(-c2ccnc(Nc3cccc(Cl)c3)n2)ccn1 [listing 1 of 2 here],scaled lipid accumulation score,[2],0.957 (active)
OCCCNc1cc(-c2ccnc(Nc3cccc(Cl)c3)n2)ccn1 [listing 2 of 2 here],scaled lipid accumulation score,[4],0.137
same,scaled lipid accumulation score,[5],0.324
same,scaled lipid accumulation score,[6],0.587
COc1ccc(Nc2nccc(NCCO)n2)cc1 [Cardiogenol C hydrochloride],scaled lipid accumulation score,[2],≤ 0
C[C@@]1(c2cc(-c3cncnc3)c(F)cc2F)CCSC(N)=N1,scaled lipid accumulation score,[1],≤ 0
same,scaled lipid accumulation score,[2],≤ 0
"CCCCCCCCCCC/C=C\C/C=C\CCCC(=O)O [Eicosa-5,8-dienoic acid (20:2 n-12)]",scaled lipid accumulation score,[3],≤ -0.021
COc1cc(C(C)=O)ccc1OCCCN1CCC(c2noc3cc(F)ccc23)CC1,scaled lipid accumulation score,[2],0.933 (active)
Cc1nc2n(c(=O)c1CCN1CCC(c3noc4cc(F)ccc34)CC1)CCCC2O (configuration not stated) [Paliperidone],scaled lipid accumulation score,[2],0.223
COc1cc(C(C)=O)ccc1OCCCN1CCC(c2noc3cc(F)ccc23)CC1 [Iloperidone],scaled lipid accumulation score,[1],0.045
same,scaled lipid accumulation score,[2],0.477
C[Se]CC[C@H](N)C(=O)O,scaled lipid accumulation score,[2],≤ 0
COc1ccc(N(C(=O)Nc2c(C)cccc2C)c2cc(Nc3ccc(N4CCN(C)CC4)cc3)ncn2)c(OC)c1,scaled lipid accumulation score,[4],≤ -0.016
same,scaled lipid accumulation score,[5],0.184
same,scaled lipid accumulation score,[6],0.849
Cc1ccc(-c2ccc3c(ccc4sc5c(c43)NC[C@@H](C)NC5=O)n2)cn1 [listing 1 of 2 here],scaled lipid accumulation score,[4],≤ -0.001
same,scaled lipid accumulation score,[5],≤ -0.001
same,scaled lipid accumulation score,[6],0.744
Cc1ccc(-c2ccc3c(ccc4sc5c(c43)NC[C@@H](C)NC5=O)n2)cn1 [listing 2 of 2 here],scaled lipid accumulation score,[2],1.28 (active)
CN(C)CC(c1ccc(O)cc1)C1(O)CCCCC1 (configuration not stated),scaled lipid accumulation score,[2],≤ 0
CN(C)CC(c1ccc(O)cc1)C1(O)CCCCC1 (configuration not stated) [Desvenlafaxine Succinate],scaled lipid accumulation score,[1],≤ 0
same,scaled lipid accumulation score,[2],≤ -0.001
CN(C)CC(c1ccc(O)cc1)C1(O)CCCCC1 (configuration not stated) [Desvenlafaxine],scaled lipid accumulation score,[1],≤ 0
same,scaled lipid accumulation score,[2],≤ -0.001
